From PubChem BioAssay
RAM inhibit: blocks the yeast RAM network | S. cerevisiae dse1pr::URA3 reporter, 5-FOA growth OD615, 2 d; analog-sensitive cbk1-as2 kinase mutant strain | inhibition, % at 50 µM | actives 1.8% (n = 190,000);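 active = inhibition above a set limit, 3 SD over mean compound inhibition, cut at about 8.4% in these data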;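 note: 0% = DMSO-only wells with no growth and 100% = 10 µM 1-NA-PP1 full growth; inhibition rescues growth on 5-FOA so higher OD means more RAM inhibition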
L major viab: inhibitors of Leishmania major promastigote growth. Leishmania major promastigotes, resazurin fluorescence viability. inhibition, % at 10 µM. actives 9% (n = 200,000). AID 1063; in the data active = inhibition above about 50%;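 note: promastigotes grown with compound for 44 hours at 28 °C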
CHOP inhibitor: inhibitors of CHOP induction in ER stress response | actives 3.8% (n = 220,000) | AID 2732 | inhibition, % at 10 µM | CHO-K1 CHOP-promoter luciferase, tunicamycin-induced, 15-18 h;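 active = compounds that reduced the stress-induced luciferase reporter signal by more than about 70% of percent inhibition, limit read from the data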;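 note: 0% = tunicamycin plus vehicle and 100% = wells without tunicamycin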
WT yeast gro inh: growth inhibition of WT yeast, mitochondrial fusion screen | AID 1362 | inhibition, % at 10 µM | mitochondrial fusion phenotypic screen, WT strain | actives 2.1% (n = 190,000); in the data active = inhibition above about 58%; tested in S. cerevisiae
* hit, by the source's call. An excerpt weighted towards active compounds, which were near 13% of everything screened.

Screening Cc1cccc(N2CCN(C(=O)c3cc4c(C)nc5ccccc5c4o3)CC2)c1C returned WT yeast gro inh 67*.
Screening N#Cc1cccc(C(c2nnnn2C2CCCC2)N2CCC(Cc3ccccc3)CC2)c1 (centres undefined) returned RAM inhibit 3, L major viab 65*, CHOP inhibitor -10 and WT yeast gro inh -5.
O=[N+]([O-])c1ccc(COc2ncnc3ccccc23)cc1 was read as RAM inhibit 0, L major viab -6, CHOP inhibitor 15 and WT yeast gro inh -8.
`Cc1sc2nc(C3CC3)nc(NCCNS(=O)(=O)c3ccccc3)c2c1C` gave RAM inhibit 2, L major viab 14, CHOP inhibitor -15 and WT yeast gro inh -2.
`CC(=O)Nc1ccc(N(C(=O)CNC(=O)c2ccco2)C(C(=O)NCc2ccco2)c2ccccc2F)cc1` (centres undefined) gave RAM inhibit 4, L major viab -7, CHOP inhibitor -2 and WT yeast gro inh -7.
`COc1ccc(-c2noc(CCCC(=O)Nc3ccc(C(N)=O)cc3)n2)cc1` gave RAM inhibit 3, L major viab -6, CHOP inhibitor 82* and WT yeast gro inh 5.
Screening CCN(CC)S(=O)(=O)c1cccc(NC(=O)c2cc(-c3cccs3)nn2-c2ccccc2)c1 returned RAM inhibit 6, L major viab 98*, CHOP inhibitor 32 and WT yeast gro inh -8.
CCOC(=O)c1cc(C#N)c(SCc2ccc(C#N)cc2)nc1C was read as RAM inhibit 10*, L major viab 0, CHOP inhibitor 33 and WT yeast gro inh -18.
Screening COc1ccc(-c2cc(C3CCN(c4cc(Cl)nc(N)n4)CC3)[nH]n2)cc1 returned RAM inhibit 1, L major viab 31, CHOP inhibitor 73* and WT yeast gro inh 62*.
Screening Cc1ccc(C(=O)CNc2cccc([N+](=O)[O-])c2)cc1 returned RAM inhibit 1, L major viab -9, CHOP inhibitor 18 and WT yeast gro inh 1.
For Cc1ccc(C2OCC3(CO2)COC(c2ccc(C)cc2)OC3)cc1 (centres undefined) the results were RAM inhibit 3, L major viab -3, CHOP inhibitor 80* and WT yeast gro inh -3.
COc1ccc(OC)c(/C=N/NC(=O)c2ccc(Cn3cc([N+](=O)[O-])cn3)o2)c1 was read as RAM inhibit 4, L major viab 10, CHOP inhibitor 8 and WT yeast gro inh -4.
`Cc1occc1C(=O)N/N=C/C1=C(N2CCOCC2)C(=C\c2ccc(Cl)cc2)/CC1` gave RAM inhibit 7, L major viab -3, CHOP inhibitor 15 and WT yeast gro inh -12.
O=C(CSc1ncn[nH]1)Nc1nc(-c2ccccc2)cs1 was read as RAM inhibit 2, L major viab 93*, CHOP inhibitor 34 and WT yeast gro inh 18.
COc1cccc(C2CC(c3cccs3)=NN2S(C)(=O)=O)c1 (centres undefined) was read as RAM inhibit 1, L major viab -4, CHOP inhibitor -16 and WT yeast gro inh -2.
COc1ccc(Cl)cc1NC(=O)CSc1nnc(COc2ccccc2)n1N was read as RAM inhibit 2, L major viab 7, CHOP inhibitor 19 and WT yeast gro inh 2.
Screening CCCCSc1nc(C)c(C(C)=O)cc1C#N returned RAM inhibit 10*, L major viab -6, CHOP inhibitor 56 and WT yeast gro inh 8.
Screening COc1ccccc1-c1c(C#N)c(N)nc2c1CCc1ccccc1-2 returned RAM inhibit 3, L major viab 87*, CHOP inhibitor 26 and WT yeast gro inh 67*.
For O=C(NCC1CCCO1)c1ccc(N2CCCCC2)nc1 (centres undefined) the results were RAM inhibit 3, L major viab -3, CHOP inhibitor 3 and WT yeast gro inh -34.
CSc1ccccc1NC(=O)CSCc1ccc(Br)cc1 was read as RAM inhibit -1, L major viab 8, CHOP inhibitor 51 and WT yeast gro inh 16.
`CCN(CCCNC(=O)CCn1c(=O)[nH]c2ccccc2c1=O)c1cccc(C)c1` gave RAM inhibit 0, L major viab 16, CHOP inhibitor 3 and WT yeast gro inh -14.
Screening S=C1NCN(C2CCCCC2)CN1CCc1ccccc1 returned CHOP inhibitor 1.
Screening COc1cc2c3nnc(-c4ccc(F)cc4)c-3cn(Cc3ccccc3F)c2cc1OC returned RAM inhibit 4, L major viab -4, CHOP inhibitor 88* and WT yeast gro inh -54.
Screening COc1ccc(CN2CCN(Cc3cccc(OC)c3)C(CCO)C2)cc1 (centres undefined) returned RAM inhibit 1, L major viab 71*, CHOP inhibitor 3 and WT yeast gro inh -4.
`CC(C)n1cc(/C=N\NC(=O)c2cc3c(ccc4ccccc43)o2)c2ccccc21` gave RAM inhibit 5, L major viab 97*, CHOP inhibitor 19 and WT yeast gro inh 5.
O=S(=O)(c1ccc(Cl)cc1)N1CCN(Cc2ccc(O)c3ncccc23)CC1 was read as RAM inhibit -1, L major viab 98*, CHOP inhibitor 10 and WT yeast gro inh -18.
Screening O=C(C1CCCN(Cc2ccc3c(c2)OCO3)C1)N1CCCC1 (centres undefined) returned RAM inhibit 1, L major viab 46, CHOP inhibitor 10 and WT yeast gro inh -16.
Screening COc1ccccc1N1CCN(C(=O)c2cc(N3C(=O)C4C5CCC(C5)C4C3=O)ccc2Cl)CC1 (centres undefined) returned RAM inhibit 0, L major viab 89*, CHOP inhibitor 30 and WT yeast gro inh -32.
CCOC(=O)N1CCC(NCCNC(=O)c2cccs2)CC1 was read as RAM inhibit 4, L major viab 88*, CHOP inhibitor -2 and WT yeast gro inh -7.
`O=c1[nH]c(=O)n(-c2ccccc2)c2c1C(C(F)(F)F)(C(F)(F)F)N=C(CCC1CCCCC1)N2` gave RAM inhibit 3, L major viab 55*, CHOP inhibitor 33 and WT yeast gro inh -6.
For CCOC(=O)c1c(C)oc2ccc(OC(=O)c3cccs3)cc12 the results were RAM inhibit 6, L major viab -5, CHOP inhibitor 37 and WT yeast gro inh 68*.
`Cn1c(C(=O)NCc2cccnc2)cc2sc(Cl)cc21` gave RAM inhibit 0, L major viab 81*, CHOP inhibitor 27 and WT yeast gro inh -10.
`COc1ccccc1NS(=O)(=O)c1ccc2c(c1)n(C)c(=O)n2C` gave RAM inhibit 2, L major viab -4, CHOP inhibitor 14 and WT yeast gro inh -25.
`O=C1NC(=NCc2ccccc2)S/C1=C\c1ccccc1` gave RAM inhibit 6, L major viab 22, CHOP inhibitor 5 and WT yeast gro inh -3.
For COc1cc(C(=O)NCc2nnc(SCC(=O)N3CCc4ccccc43)o2)cc(OC)c1OC the results were RAM inhibit 4, L major viab 1, CHOP inhibitor 4 and WT yeast gro inh 2.
`Cc1ccccc1/C(N)=N/O` gave RAM inhibit 1, L major viab -3, CHOP inhibitor -23 and WT yeast gro inh 1.
Screening O=C(O)/C=C/C(=O)Nc1cc(F)ccc1F returned CHOP inhibitor 18.
